Laboratory results from PubChem BioAssay (NCATS).
“And” between values parts separate entries of the source, which are not always exact repeats. Equal values may be shown once. Results filed as inconclusive are left out. Where a call stands in place of a potency, no number is given. The source made the active and inactive calls. Calls come from the whole dose curve; as a rule, active = well fitted inhibition curve with a large enough effect; inconclusive = small, poorly fitted or top-dose-only effect; inactive = flat fitted curve, though single readings scatter.

Tested on: Zika virus NS2B-NS3 protease
Test: Primary screen GU AMC qHTS for Zika virus inhibitors (AID 1347154); note: nearly all actives have a fitted effect of over 70% in size
Details: Zika NS2B-NS3 unlinked protease, AMC fluorogenic substrate; series mostly up to 54.1 µM; activity change, negative = inhibition: at the top concentration
Procedure, shortened: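 Fluorogenic AMC-substrate cleavage by noncovalent NS2B-NS3 protease complex (25 nM, pH 8.0 Tris buffer with Tween 20) followed for 15 minutes at room temperature (~20% conversion). Percent inhibition from ex340/em450 signal change, fitted by 4-parameter Hill equation.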
Potency is the fitted concentration of half-maximal effect.

Q: How did the Potency turn out when Clc1ccc2nsnc2c1NC1=NCCN1 was run?
A: inactive

Q: With Cn1c(=O)c2[nH]cnc2n(C)c1=O as the compound, how does the Potency read?
A: inactive

Q: With CCC1(c2ccccc2)C(=O)NCNC1=O as the compound, how does the Potency read?
A: inactive

Q: O=C1c2c(O)ccc(O)c2C(=O)c2c(NCCNCCO)ccc(NCCNCCO)c21 was tested. Which Potency did it give?
A: inactive

Q: How did the Potency turn out when CC(C)Cc1ccc(C(C)C(=O)O)cc1 (stereo unspecified) was run?
A: inactive

Q: With CN1CCN(CCCN2c3ccccc3Sc3ccc(Cl)cc32)CC1 as the compound, how does the Potency read?
A: inactive

Q: Which Potency does the source give for COc1cc2c(c(OC)c1OC)-c1ccc(OC)c(=O)cc1[C@@H](NC(C)=O)CC2 here?
A: inactive

Q: Which Potency does the source give for CC(CCc1ccc(O)cc1)NCCc1ccc(O)c(O)c1 (stereo unspecified) here?
A: inactive

Q: NC(=O)NO was tested. Which Potency did it give?
A: inactive

Q: With CC(COc1ccccc1)N(CCCl)Cc1ccccc1 (stereo unspecified) as the compound, how does the Potency read?
A: inactive

Q: Which Potency does the source give for CCCCc1oc2ccccc2c1C(=O)c1cc(I)c(OCCN(CC)CC)c(I)c1 here?
A: inactive

Q: Which Potency does the source give for CS(=O)(=O)Nc1ccc([N+](=O)[O-])cc1Oc1ccccc1 here?
A: inactive

Q: CC1COc2c(N3CCN(C)CC3)c(F)cc3c(=O)c(C(=O)O)cn1c23 (stereo unspecified) was tested. Which Potency did it give?
A: 28.7 µM (active) and 24.1 µM (active)

Q: With O=C1Cc2cc(CCN3CCN(c4nsc5ccccc45)CC3)c(Cl)cc2N1 as the compound, how does the Potency read?
A: inactive

Q: How did the Potency turn out when CN(C)CCCN1c2ccccc2CCc2ccc(Cl)cc21 was run?
A: inactive

Q: For NC12CC3CC(CC(C3)C1)C2, which Potency is on record?
A: inactive

Q: CC[N+](CC)(CC)CCOc1cccc(OCC[N+](CC)(CC)CC)c1OCC[N+](CC)(CC)CC was tested. Which Potency did it give?
A: inactive

Q: How did the “activity change, negative = inhibition” value turn out when O=C(Nc1ccc([N+](=O)[O-])cc1Cl)c1cc(Cl)ccc1O was run?
A: -1.99% [at 25.8 µM] (inactive)

Q: For COC(=O)Nc1nc2ccc(C(=O)c3cccs3)cc2[nH]1, which Potency is on record?
A: inactive

Q: With CC(C)C(=O)Nc1ccc([N+](=O)[O-])c(C(F)(F)F)c1 as the compound, how does the Potency read?
A: inactive

Q: O=C(c1ccc(OCCN2CCCCC2)cc1)c1c(-c2ccc(O)cc2)sc2cc(O)ccc12 was tested. Which Potency did it give?
A: inactive

Q: With Clc1ccc(C(c2ccccc2Cl)C(Cl)Cl)cc1 (stereo unspecified) as the compound, how does the Potency read?
A: inactive

Q: CC[C@@]1(O)C(=O)OCc2c1cc1n(c2=O)Cc2cc3c(CN(C)C)c(O)ccc3nc2-1 was tested. Which Potency did it give?
A: inactive

Q: How did the Potency turn out when CC(C)NCC(O)c1ccc(O)c(O)c1 (stereo unspecified) was run?
A: inactive

Q: Which Potency does the source give for Nc1ccn([C@H]2CC[C@@H](CO)O2)c(=O)n1 here?
A: inactive

Q: For CC#C[C@]1(O)CC[C@H]2[C@@H]3CCC4=CC(=O)CCC4=C3[C@@H](c3ccc(N(C)C)cc3)C[C@@]21C, which Potency is on record?
A: inactive
